FH mod: Identification of activators of human fumarate hydratase by quantitative high-throughput screening. Fumarate hydratase, mitochondrial (Homo sapiens), P07954. FH coupled MDH/diaphorase resazurin fluorescence, 15 min. Potency, µM (titrated, usually from 79.9 µM), for inactives: at the top dose activity change, negative = inhibition, usual class: inhibitors. 54,000 compounds, 0.22% hits. AID 1347055, 2019; further: potency means the concentration at half of the fitted maximal effect; on the % scale 0 is the no-effect control and ±100 the full control effect; the screen sought activators but most active calls are inhibition curves; nearly all actives have a fitted effect of over 45% in size
p53null 32C tox: kills p53 null cells at the permissive temperature | Potency, µM (top dose mostly 46.1 µM), inactives show at the top dose activity change, negative = cytotoxicity, actives largely listed as cytotoxic | 55,000 compounds, 0.62% hits | H1299-neo p53 null cells, ATP luminescence, 24 h, 32C;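 further: potency means the concentration at half of the fitted maximal effect; 0% = DMSO only and -100% = full killing by 100 µM tamoxifen; nearly all actives have a fitted effect of over 55% in size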
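H1299-neo, 600 cells/well; overnight 37C; cpd up to 46 uM, 24 h at 32C; ATPlite luminescence after 20 min RT; normalized to DMSO (0%) and tamoxifen 100 uM (100% kill); Hill-fit AC50.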
p53null 39C kill: p53 null cell cytotoxicity, nonpermissive temperature; H1299 p53-null (neo) cells, 39C, ATPlite viability, 24 h; Potency, µM (highest dose often 46.1 µM), without a hit: at the top dose activity, negative = cell killing, most hits filed as cytotoxic; 55,000 compounds, 0.97% hits; AID 904;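 further: potency means the concentration at half of the fitted maximal effect; 0% = DMSO only and -100% = full killing by 100 µM tamoxifen; nearly all actives have a fitted effect of over 50% in size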
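ATP-luminescence viability readout (ATPlite, 20 min RT) after 24 hr compound treatment at 39C of H1299-neo or H1299-p53A138V cells; titration up to 46 uM; normalized to DMSO and 100 uM tamoxifen; Hill-fit AC50.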
NTMT1 inh: blocks human N-terminal methyltransferase 1 activity | Potency, µM (titrated, usually from 114 µM), for the others: at the highest dose activity change, negative = inhibition, actives largely listed as inhibitors | NTMT1 MTase-Glo SAH luminescence, purified enzyme | Q9BV86 | 59,000 compounds, 2.5% hits | AID 1645870;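 further: potency means the concentration at half of the fitted maximal effect; plate controls were DMSO vehicle for no effect and no enzyme for full effect; nearly all actives have a fitted effect of over 65% in size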
Target sequence (Q9BV86 whole entry, looked up): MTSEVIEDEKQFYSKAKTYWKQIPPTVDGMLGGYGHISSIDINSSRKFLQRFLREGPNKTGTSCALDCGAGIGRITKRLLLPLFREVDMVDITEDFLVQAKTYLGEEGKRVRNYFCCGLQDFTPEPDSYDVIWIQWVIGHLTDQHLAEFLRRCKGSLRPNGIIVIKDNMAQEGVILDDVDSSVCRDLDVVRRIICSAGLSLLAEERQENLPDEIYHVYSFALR
GALC G270D act: raises human GALC G270D mutant activity in cells; P54803; 145M-Twi-hGALC-G270D cells (Twitcher mouse brain line with human GALC G270D), HMU-beta-Gal fluorescence, 48 h; Potency, µM (top dose mostly 57.5 µM), usual class: activators; 45,000 compounds, 0.1% hits; further: potency means the concentration at half of the fitted maximal effect; 0% is about no effect; nearly all actives have a fitted effect of over 65% in size
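Mutant human GALC (G270D), stably expressed in a Twitcher mouse brain cell line lacking endogenous GALC, is measured in live-treated cells via 6-hexadecanoylamino-4-methylumbelliferyl-β-galactoside hydrolysis (0.1 mM final, pH 5.2) with fluorescent detection.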
GPR32 ag: agonists of human resolvin D1 receptor DRV1 (GPR32) | O75388 | CHO-K1 GPR32 beta-arrestin PathHunter luminescence, 90 min; zero percent set by DMSO-only wells | activation, % at 76.9 µM | 48,000 compounds, 2.5% hits | AID 1346428;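 active means activation of at least 60% and not above a set upper limit, about 1 call in 100 departs from these limits; inconclusive means activation of 40% to 60%, or above that upper limit; inactive means activation under 40%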; further: 0% is about no effect
Target sequence (O75388 whole entry, looked up): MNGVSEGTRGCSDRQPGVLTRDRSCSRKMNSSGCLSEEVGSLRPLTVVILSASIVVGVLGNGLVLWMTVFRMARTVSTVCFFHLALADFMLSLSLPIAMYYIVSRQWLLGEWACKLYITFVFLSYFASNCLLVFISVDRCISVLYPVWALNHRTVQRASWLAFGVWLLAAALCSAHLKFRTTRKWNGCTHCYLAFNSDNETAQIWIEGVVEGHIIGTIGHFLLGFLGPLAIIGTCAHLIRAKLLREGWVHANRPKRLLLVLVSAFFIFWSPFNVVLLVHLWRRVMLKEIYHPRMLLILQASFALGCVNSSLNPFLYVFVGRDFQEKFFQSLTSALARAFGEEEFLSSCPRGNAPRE
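Engineered CHO-K1 line co-expressing GPR32-ProLink and EA-beta-arrestin. Compound treatment lasted 90 min at 37 °C. Luminescence was recorded after 1 h with substrate at ambient temperature, relative to DMSO basal wells.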
NNMT counter: counter-screen for NTMT1 inhibitors: human NNMT inhibition | 120 compounds, 10% hits | Potency, µM (doses to about 57.1 µM), for the others: at the highest dose activity, negative = inhibition, usual class: inhibitors | NNMT MTase-Glo luminescence, SAH detection | shares compounds with NTMT1 inh
The depositor's hits bear a star; i = inactive; ? = inconclusive; / = no result shown; ! = not active in a repeat; [ ] = another dose, or the depositor's remark. Hits are enriched below; roughly 3.9% of the tested compounds scored in any of these assays. Unless noted, the call rests on the fitted dose curve; in most records, active means well fitted curve in the direction sought with a large enough effect; inconclusive means small, poorly fitted or top-dose-only effect, or another doubt; inactive means no such curve, though single readings can be large; an effect the other way counts as inactive or inconclusive.

SMILES	FH mod	p53null 32C tox	p53null 39C kill	NTMT1 inh	GALC G270D act	GPR32 ag	others
CC(C)=CCC/C(C)=C/CC/C(C)=C/COC1OC(COC2OCC(OC3OCC(O)C(O)C3O)C(O)C2O)C(O)C(OC2OC(C)C(OC3OC(C)C(OC4OCC(OC5OC(C)C(O)C(O)C5O)C(O)C4O)C(O)C3O)C(O)C2O)C1O (stereo not drawn)	11%[13.5 µM]	/	/	?	/	/
N=c1n(CCN2CCCCC2)c2ccccc2n1CC(O)COc1ccccc1 (stereo not drawn)	-25%	3%	-7%	1%	i	65*
CN(C)C/C=C/C(=O)Nc1cc2c(Nc3ccc(F)c(Cl)c3)ncnc2cc1OC1CCOC1 (stereo not drawn)	16%	/	/	6.3µM*	/	/	NNMT counter=?
Cc1c(OCC(F)(F)F)ccnc1CS(=O)c1nc2ccccc2[nH]1 (stereo not drawn)	-9%[53.3 µM]	/	/	45µM*!	i	60*!
Cc1ccc(OCCn2c(CCNC(=O)c3cccc4[nH]ccc34)nc3ccccc32)cc1	/	/	/	5%	/	/
Cc1nc2c3ccccc3nc(NNC(=O)CCC(=O)N3CCN(c4cccc(C(F)(F)F)c4)CC3)n2n1	12%	-4%	-13%	3%	i	-18
COc1cc(NS(=O)(=O)c2ccc3[nH]c4c(c3c2)CCCCCC4)cc(OC)c1	?	51%	10%	10%	i	102*
N#CC1=C2SCN(C3CCCCC3)CN2C(=O)CC1c1c(F)cccc1Cl (stereo not drawn)	-15%	3%	10%	32µM*	i	10
COc1cc(C)[nH]c(=O)c1CN1CCc2c(Cl)cc([C@H](OC)C3COC3)c(Cl)c2C1=O	/	/	/	9%	/	/
CCC(C)c1ccc(NC(=O)Cn2cnc3c2c(=O)n(C)c(=O)n3C)cc1 (stereo not drawn)	-2%	/	/	?	/	/
COc1ccc(C2Nc3ccccc3C(=O)N2Cc2ccc3c(c2)OCO3)cc1COc1c(C)cc(NC(C)=O)cc1C (stereo not drawn)	/	/	/	1%	/	/
O=C(NCCc1ccccc1)C(=O)NCC(c1cccnc1)N1CCN(c2ccc(F)cc2)CC1 (stereo not drawn)	-2%	-4%	11µM*	-4%	i	8
COc1ccc(S(=O)(=O)N2CCC(n3c(C)nc4cccnc43)CC2)cc1Cl	/	-8%	-13%	/	/	70*
CC/C(=C(\c1ccc(O)cc1)c1ccc(OCCNC)cc1)c1ccccc1	-11%	/	/	22µM*	/	/	NNMT counter=?
COc1ccc(C(=O)Nc2cccc(-c3cn4ccsc4n3)c2)cc1OC	-24%	?	13µM*	?	i	10
COc1ccc(-c2nc3ccc(C4=NNC(=O)CC4C)cc3[nH]2)cc1 (stereo not drawn)	-1%	/	/	?	i	24
COc1cc(Nc2c(C#N)cnc3cc(OCCCN4CCN(C)CC4)c(OC)cc23)c(Cl)cc1Cl	-17%	/	/	7.9µM*	i	46	NNMT counter=20µM*
CCN(c1cccc(C)c1)S(=O)(=O)c1nnc(NC(=O)c2cccs2)s1	-7%	6%	7%	10%	i	62*
CC1CCc2c(sc(NC(=O)CCCOc3ccccc3)c2C(N)=O)C1 (stereo not drawn)	-7%	1%	18%	-4%	i	96*
O=C(O)C1(Cc2cccc(Nc3nccs3)n2)CCC(Oc2cccc(Cl)c2F)CC1 (stereo not drawn)	-13%	/	/	28µM*	/	/
COc1ccc(-c2noc(-c3ccc(N4CCN(C)CC4)c([N+](=O)[O-])c3)n2)cc1	-4%	10%	-2%	-28%	i	6
Cc1nnc(-c2ccc3occ(-c4ccc(S(C)=O)cc4)c3c2)o1 (stereo not drawn)	-6%	/	/	19%[57.5 µM]	/	/
CCc1cccc(-n2nnc(-c3nsc(NC(=O)c4cccs4)n3)c2C)c1	24%	-5%	10µM*	0%	i	-12
CCC(=O)Oc1ccc(/C=C(\C#N)c2nc3ccccc3[nH]2)cc1OC	-7%	-13%	?	25µM*	i	31
Cc1cc(C)cc(NS(=O)(=O)c2ccc3[nH]cc(C(=O)NCc4ccccc4Cl)c(=O)c3c2)c1	?	9%	6%	21%	i	-13
SMILES	FH mod	p53null 32C tox	p53null 39C kill	NTMT1 inh	GALC G270D act	GPR32 ag	others
CO[C@H]1C[C@@H]2CC[C@@H](C)[C@@](O)(O2)C(=O)C(=O)N2CCCC[C@H]2C(=O)O[C@H]([C@H](C)C[C@@H]2CC[C@@H](OCCO)[C@H](OC)C2)CC(=O)[C@H](C)/C=C(/C)[C@@H](O)[C@@H](OC)C(=O)[C@H](C)C[C@H](C)/C=C\C=CC=C1C	/	/	/	13%	/	/
CN=c1nc(-c2ccccc2)n(-c2ccccc2)s1	?	/	/	/	/	-2	NNMT counter=22µM*
NC(=O)CCCSc1nc(N)nc(-c2c(Cl)cc3c4c(cccc24)COC3)n1	4%	/	/	4%[57.5 µM]	/	/
C[C@@H](Oc1cc(-n2cnc3ccc(OC4CCN(C)CC4)cc32)sc1C(N)=O)c1ccccc1C(F)(F)F	-11%	/	/	2.2µM*	/	/	NNMT counter=?
CCN1CCC(n2cc(CNc3cc(Cl)c4ncc(C#N)c(Nc5ccc(F)c(Cl)c5)c4c3)nn2)CC1	-9%	/	/	2.5µM*	/	/	NNMT counter=?
Cc1ccc(-c2ccc3ncc4c(c3n2)n(C2CCN(C(=O)[C@H](C)O)CC2)c(=O)n4C)cn1	-4%	/	/	16µM*	/	/	NNMT counter=?
CN(C)CCn1cc(S(=O)(=O)c2cccc(F)c2)c2cccnc21	1%	/	/	6%[57.5 µM]	/	/

Screening results from PubChem.
